# LYPLA1 inh = LYPLA1 inhibitors, primary screen, counter-screen for PME1 inhibitor project, biochemical, fluorescence polarization, FP-Rh probe ABPP | Acyl-protein thioesterase 1 (Homo sapiens), O75608 | recombinant LYPLA1 | inhibition, % at 5.9 µM | 0.16% of 320,000 active | AID 2174, 2009;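 active = inhibition above the mean of all tested compounds plus 3 SD, set per campaign, cut at about 14% in these data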;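 note: inhibitors block serine hydrolase probe labeling of LYPLA1 so polarization falls; 0% = enzyme with DMSO and 100% = wells lacking LYPLA1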
# Target sequence (O75608 whole entry, looked up): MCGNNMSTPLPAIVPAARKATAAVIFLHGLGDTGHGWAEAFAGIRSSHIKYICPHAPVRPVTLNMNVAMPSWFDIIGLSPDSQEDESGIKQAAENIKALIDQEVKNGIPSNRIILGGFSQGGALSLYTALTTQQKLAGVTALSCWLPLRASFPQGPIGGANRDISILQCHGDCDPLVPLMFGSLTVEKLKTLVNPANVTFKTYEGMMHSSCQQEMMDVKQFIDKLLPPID
# LYPLA2 counter = LYPLA2 inhibitors, primary screen, counter-screen for PME1 inhibitor project, biochemical, fluorescence polarization, FP-Rh probe ABPP | Acyl-protein thioesterase 2 (Homo sapiens), O95372 | recombinant LYPLA2 | inhibition, % at 5.9 µM | 0.38% of 320,000 active | AID 2177, 2009;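 active = inhibition above the screen-wide mean plus 3 SD, limit set per campaign, cut at about 26% in these data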;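 note: 0% = LYPLA2 with DMSO and 100% = wells lacking LYPLA2 enzyme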
# Target sequence (O95372 whole entry, looked up): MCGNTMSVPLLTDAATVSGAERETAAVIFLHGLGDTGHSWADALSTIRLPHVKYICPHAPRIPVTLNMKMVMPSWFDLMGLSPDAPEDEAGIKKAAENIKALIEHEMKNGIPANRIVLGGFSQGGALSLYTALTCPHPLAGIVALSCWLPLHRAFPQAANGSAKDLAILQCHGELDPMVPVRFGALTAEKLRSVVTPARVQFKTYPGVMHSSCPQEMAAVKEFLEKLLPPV
# PAFAH1B2 FP inh = PAFAH1B2 enzyme inhibitors, primary screen, biochemical, fluorescence polarization, human; recombinant PAFAH1B2, FP-rhodamine activity probe; inhibition, % at 3.39 µM; 1.2% of 340,000 active;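 active = inhibition above the mean of all tested compounds plus 3 SD, cut at about 24% in these data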;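 note: 0% = enzyme with DMSO and 100% = wells lacking PAFAH1B2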
# PAFAH2 FP inh = PAFAH2 enzyme inhibitors, primary screen, biochemical, fluorescence polarization, human; AID 492956, 2010; recombinant PAFAH2, FP-rhodamine activity probe; 0.99% of 340,000 active; inhibition, % at 3.39 µM;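 active = inhibition above the mean over all tested compounds plus 3 SD, cut at about 30% in these data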;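 note: inhibitors block probe labeling of enzyme so polarization drops; 0% = enzyme with DMSO and 100% = wells lacking PAFAH2 protein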
# pPAFAH inh = pPAFAH enzyme inhibitors, primary screen, biochemical, fluorescence polarization, human; recombinant pPAFAH, FP-rhodamine probe fluorescence polarization; Platelet-activating factor acetylhydrolase (Homo sapiens), Q13093; inhibition, % at 3.39 µM; 1.5% of 330,000 active;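 active = inhibition above the mean inhibition across the screen plus 3 SD, cut at about 25% in these data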;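 note: inhibitors block binding of the rhodamine activity-based probe so polarization drops; 0% = enzyme with DMSO and 100% = wells lacking pPAFAH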
# PAFAH1B3 inh = PAFAH1B3 enzyme inhibitors, primary screen, biochemical, fluorescence polarization, human | Platelet-activating factor acetylhydrolase IB subunit alpha1 (Homo sapiens), Q15102 | recombinant PAFAH1B3, FP-rhodamine probe | inhibition, % at 3.39 µM | 0.28% of 340,000 active | AID 492972, 2010;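 active = inhibition above the screen-wide average of all tested compounds plus 3 SD, cut at about 25% in these data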;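 note: 0% = enzyme with DMSO only and 100% = wells lacking PAFAH1B3 protein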
# * marks the source's active call; other numbers are inactive results; x = no result given. Most compounds without a hit are left out; they make up all but 2.9% or so of the library.
SMILES,LYPLA1 inh,LYPLA2 counter,PAFAH1B2 FP inh,PAFAH2 FP inh,pPAFAH inh,PAFAH1B3 inh
O=C(O)CCCC(=O)N1CCN(c2nc(-c3ccccc3Cl)c3cc(Br)ccc3n2)CC1,-5,10,1,0,28*,-2
CC1COCC(C)N1C1=C(Cl)C(=O)c2ccccc2C1=O (stereo unspecified),x,x,35*,43*,x,44*
Clc1ccc(SCCCCn2ccnc2)cc1,5,10,71*,2,5,9
CC(NC(=O)COC(=O)c1ccc(OCC2CCCO2)cc1)c1ccccc1Cl (stereo unspecified),1,0,1,88*,25*,-1
CCOC(=O)Nc1ccc2c(c1)N(C(=O)C(C)N1CCCC1)c1ccccc1CC2 (stereo unspecified),2,0,3,10,0,4
CC(C)c1c(C(=O)N/N=C/c2ccc3c(c2)OCO3)nnn1-c1nonc1N,-2,-8,2,1,3,7
CCN(C(=O)CSc1nc2ccccc2o1)c1c(N)n(Cc2ccccc2)c(=O)[nH]c1=O,-5,-4,-1,-7,29*,-1
CC(=O)c1ccc(N2CCN(c3ncc(C(F)(F)F)cc3Cl)CC2)cc1,-3,10,1,3,4,8
Cc1ccc(NS(=O)(=O)c2ccc(/C=C/C(=O)O)cc2)cc1Cl,-2,-1,14,10,29*,-3
O=C(COC(=O)c1ccc[n+]([O-])c1)Nc1ccc([N+](=O)[O-])cc1C(F)(F)F,x,x,7,9,1,1
O=C(CN1CCN(S(=O)(=O)c2ccc(Br)cc2)CC1)N/N=C/c1ccco1,0,2,30*,13,4,4
COc1ccc(C(=O)NCC(=O)OCC(=O)NC2CCCCCC2)cc1OC,x,x,10,4,-7,4
O=C1N=C(N2CCN(c3cccc4ccccc34)CC2)S/C1=C/c1cccs1,0,8,-4,5,-2,-1
CCN(Cc1ccccc1)S(=O)(=O)c1cc(C(=O)OC)n(C)c1,-1,-2,16,-6,-2,-2
Cc1ccc2c(c1)-c1ccccc1S(=O)(=O)N2,-2,-1,10,-2,10,2
Cn1cnc2cc(NCc3ccc(Cl)cc3)ccc21,3,7,43*,0,1,3
O=[N+]([O-])c1ccccc1C=NNC(=S)NN=Cc1ccccc1[N+](=O)[O-],x,x,6,-6,x,9
Cc1ccc(S(=O)(=O)N2[C@@H](c3ccc(C(C)(C)C)cc3)C(C(=O)O)=CC[C@H]2c2ccc(C(C)C)cc2)cc1,x,x,83*,2,11,2
Cc1ccc(-c2noc(Cn3nc(C(=O)O)c4ccccc4c3=O)n2)cc1,-3,-10,-3,6,2,-4
Cc1cc(C(=O)N2CCN(Cc3ccc4c(c3)OCO4)CC2)on1,-2,2,-3,-2,-1,3
CCN(C(=O)COC(=O)CNC(=O)c1sc2ccccc2c1Cl)C1CCCCC1,-1,-2,2,-2,1,1
CCc1ccccc1NC(=O)CCC(=O)c1cccs1,0,-2,1,1,10,11
CC(C)(C)c1ccc(C(CC(=O)O)NC(=O)C23CC4CC(CC(C4)C2)C3)cc1 (stereo unspecified),4,-3,26*,10,31*,-7
O=C(CCNS(=O)(=O)c1ccccc1)NCCCSc1ccccc1,2,4,36*,5,4,6
Cc1ccc2cc(CCNS(=O)(=O)c3ccc(Br)cc3)c(=O)[nH]c2c1C,-4,-6,30*,4,4,-6
SMILES,LYPLA1 inh,LYPLA2 counter,PAFAH1B2 FP inh,PAFAH2 FP inh,pPAFAH inh,PAFAH1B3 inh
Oc1c(/C=N/Nc2cccc3cccnc23)ccc2ccccc12,-2,10,3,-18,30*,3
O=C(/C=C/c1ccc(O)c(O)c1)OCCc1ccccc1,-5,-10,34*,-4,11,11
N#Cc1ccccc1NC(=O)CSc1nnc(-c2ccc(F)cc2)n1-c1ccccc1,x,x,26*,-4,x,0
Cc1cccn2c(=O)nc(SCC(=O)NC3CCCCC3)nc12,0,-2,5,-1,8,-2
COc1cccc(/C=C2\Sc3ccc(C(=O)NCc4cccnc4)cc3N(C)C2=O)c1,-5,4,-3,1,2,9
CCc1ccc(S(=O)(=O)NCCc2csc(-c3ccccc3)n2)s1,-2,-2,39*,-4,14,-2
CSc1ccc(CCNC(=O)c2ccc(CS(=O)Cc3ccc(Cl)cc3)o2)cc1 (stereo unspecified),-3,-3,6,-2,30*,4
O=C(c1cncc(Br)c1)N1CCN(S(=O)(=O)c2ccc(Cl)cc2)CC1,0,2,25*,7,3,12
C/C(=N/OCO/N=C(\C)c1ccccc1F)c1ccccc1F,-2,1,7,-4,5,-5
O=C(CNc1cccc2ccccc12)N/N=C/C=C/c1ccco1,5,9,7,6,10,11
CCOC(=O)c1ccc(Nc2nc(-c3cccnc3)nc3ccccc23)cc1,-15,-23,-9,-15,-8,-13
O=c1[nH]cnc2c1c(-c1ccccc1)cn2-c1ccc(Br)cc1,-4,-2,-3,-1,27*,-1
COc1ccc(OCc2n[nH]c(=S)o2)cc1,1,3,4,-3,-3,-2
COc1cc2c(cc1NC(=O)CSc1nnc(Cc3cccs3)n1C)oc1ccccc12,2,-4,-3,7,10,3
CCc1ccc(CN2CCC(C(=O)Nc3cccc(-c4nnc(C)s4)c3)CC2)o1,-3,-5,-3,6,0,6
Cc1ccc(C(=O)NC(=S)Nc2ccc(N3CCOCC3)cc2)cc1C,-2,-2,3,15,1,7
O=C(CCS(=O)(=O)Cc1ccccc1)NCc1ccco1,1,1,4,-2,9,0
COc1ccc(C(C(=O)NCC2CCCO2)N(C(=O)CNC(=O)c2cccs2)c2ccc(NC(C)=O)cc2)cc1OC (stereo unspecified),1,4,8,1,4,-1

# Screening data: PubChem, The Scripps Research Institute Molecular Screening Center
